From PubChem BioAssay (EPA / NIEHS)
Calls of active or inactive are those of the source. Rule for the calls: active = hit-call score of the fitted dose curve at least 0.9, where 1 is the maximum; inactive = score below 0.9.

Tests used:
[1] = target: Bile acid receptor (Homo sapiens) (UniProt Q96RI1); test: ATG_IR1_CIS: Attagene CIS-FACTORIAL HepG2 Assay for human Nuclear Receptor Subfamily 1 Group H Member 4 (NR1H4), IR1 submotif (AID 2282946); details: IR1 reporter transcription, actives raise or lower the signal
Summary of the method: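 Cells (human HepG2) carry transiently transfected cis-promoter reporter transcription units. Compounds are incubated 24 h, total RNA is reverse-transcribed and amplified, and labelled fragments are resolved by capillary electrophoresis. Curves use DMSO as baseline.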

[2] = ATG_GRE_CIS: Attagene CIS-FACTORIAL HepG2 Assay for human Glucocorticoid Response Elements (GRE) (AID 2282947); details: HepG2 GRE cis-reporter, Attagene multiplex mRNA; actives raise or lower the signal
Summary of the method: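 Transient MRTU transfection of human HepG2 liver cells; cis-regulated reporters report endogenous factors. 24 h dosing → RNA isolation → RT-PCR → 6-FAM primer extension → HpaI cut → CE fragment analysis. Bidirectional fit, DMSO negative control.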

[3] = ATG_ISRE_CIS: Attagene CIS-FACTORIAL HepG2 Assay for human Interferon Regulatory Factor 1 (IRF1) binding to an Interferon-Stimulated Response Element (ISRE) (AID 2282948); details: HepG2 ISRE cis-reporter (Attagene), mRNA transcription readout; actives raise or lower the signal
Summary of the method: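 Transfected HepG2 (multiple reporter transcription units, cis elements) dosed 24 h. RNA → oligo(dT) RT → PCR → 6-FAM primer extension → HpaI → CE. DMSO = negative control/baseline.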

[4] = ATG_M_32_CIS: Attagene CIS-FACTORIAL HepG2 Assay for M32 Transcription Factor (Internal Marker) (AID 2282949); details: HepG2 Attagene cis-factorial M32 reporter, mRNA; actives raise or lower the signal;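 note: background control marker of the multiplexed CIS panel rather than a real target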
Summary of the method: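 Fluorescent capillary electrophoresis peaks of HpaI-digested, FAM-labelled RT-PCR reporter products give the signal. Source: transiently transfected human liver HepG2 cells, 24 h after chemical dosing; bidirectional fitting against DMSO.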

[5] = ATG_M_06_CIS: Attagene CIS-FACTORIAL HepG2 Assay for M06 Transcription Factor (Internal Marker) (AID 2282950); details: HepG2 Attagene CIS-FACTORIAL M06 internal marker reporter; actives raise or lower the signal
Summary of the method: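 Steps: transfect HepG2 with multiplexed cis-element reporter constructs; dose chemical 24 h; extract RNA with DNase treatment; reverse-transcribe, PCR-amplify, 6-FAM label, HpaI digest; separate fragments by capillary electrophoresis. Activity fitted both directions versus DMSO.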

[6] = target: Hypoxia-inducible factor 1-alpha (Homo sapiens) (UniProt Q16665); test: ATG_HIF1a_CIS: Attagene CIS-FACTORIAL HepG2 Assay for human Hypoxia Inducible Factor 1 (HIF1A) (AID 2282951); details: HepG2 Attagene cis-factorial HIF1a reporter transcription; actives raise or lower the signal
Summary of the method: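 HepG2 cells transiently transfected with multiple cis-regulated reporter transcription units measure endogenous transcription factor activity. After 24 h exposure, reporter mRNA is quantified by RT-PCR with 6-FAM labelling, HpaI digestion and capillary electrophoresis. Bidirectional fitting against DMSO.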

[7] = target: Hepatocyte nuclear factor 6 (Homo sapiens) (UniProt Q9UBC0); test: ATG_HNF6_CIS: Attagene CIS-FACTORIAL HepG2 Assay for human Hepatocyte Nuclear Factor 6 (HNF6) (AID 2282952); details: HepG2 Attagene cis-factorial HNF6 reporter transcription; actives raise or lower the signal
Summary of the method: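 Cells are HepG2 carrying transiently transfected cis-promoter reporter units. Treatment lasts 24 h, after which reporter transcripts are reverse-transcribed, amplified, FAM-labelled and sized by capillary electrophoresis. DMSO serves as baseline.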

[8] = target: Heat shock factor protein 1 (Homo sapiens) (UniProt Q00613); test: ATG_HSE_CIS: Attagene CIS-FACTORIAL HepG2 Assay for human Heat Shock Transcription Factor 1 (HSE) (AID 2282953); details: HepG2 HSE cis-reporter, Attagene RNA transcription; actives raise or lower the signal
Summary of the method: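 Cells were transfected with cis-element-driven reporter constructs, dosed for 24 h, then total RNA was reverse-transcribed and reporter cDNA amplified, FAM-labelled and digested with HpaI. Fragments were resolved by capillary electrophoresis; gain or loss was fitted against DMSO.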

[9] = ATG_MRE_CIS: Attagene CIS-FACTORIAL HepG2 Assay for human Metal Responsive Element (MRE) (AID 2282954); details: HepG2 MRE cis-reporter transcription, Attagene multiplex; actives raise or lower the signal
Summary of the method: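 Transient MRTU transfection of HepG2 (FuGene 6); 24 h dosing; total RNA → oligo(dT) RT, PCR, 6-FAM primer extension, HpaI cut, CE. Bidirectional fit vs DMSO.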

[10] = ATG_PBREM_CIS: Attagene CIS-FACTORIAL HepG2 Assay for human Phenobarbital-responsive Enhancer Module (PBREM) (AID 2282955); details: HepG2 PBREM cis-reporter, Attagene multiplexed transcription; actives raise or lower the signal
Summary of the method: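 HepG2 cells transiently transfected with multiple cis-regulated reporter units measure endogenous transcription factor activity; 24 h compound exposure. Reporter mRNA quantified by RT-PCR, fluorescent labelling, HpaI digestion and capillary electrophoresis; bidirectional fit versus DMSO.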

[11] = target: Paired box protein Pax-6 (Homo sapiens) (UniProt P26367); test: ATG_Pax6_CIS: Attagene CIS-FACTORIAL HepG2 Assay for human Paired Box 6 (PAX6) (AID 2282956); details: HepG2 CIS-FACTORIAL PAX6 reporter transcription, RNA readout; actives raise or lower the signal
Summary of the method: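 Transient MRTU transfection of HepG2 → compound exposure 24 h → TriZol RNA, oligo(dT) RT → PCR, 6-FAM primer extension, HpaI cut → capillary electrophoresis; activity fitted both directions against DMSO.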

[12] = ATG_PXRE_CIS: Attagene CIS-FACTORIAL HepG2 Assay for human Pregnane X Receptor Element (PXRE) (AID 2282957); details: HepG2 Attagene CIS-FACTORIAL PXRE reporter, mRNA; actives raise or lower the signal
Summary of the method: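 Multiplexed cis-reporter assay in transiently transfected human HepG2 cells; 24 h chemical exposure. Reporter transcripts quantified by RT-PCR with fluorescent labeling and capillary electrophoresis.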

[13] = ATG_PPRE_CIS: Attagene CIS-FACTORIAL HepG2 Assay for human Peroxisome Proliferator-activated Response Element (PPRE) (AID 2282958); details: HepG2 PPRE cis-element reporter, Attagene transcription factor profiling; actives raise or lower the signal
Summary of the method: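 HepG2 cells are transiently transfected with multiplexed cis-promoter reporter units to report endogenous PPAR activity. After 24 h dosing, reporter mRNA is read by RT-PCR and capillary electrophoresis. Fitting is bidirectional against DMSO.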

[14] = ATG_RORE_CIS: Attagene CIS-FACTORIAL HepG2 Assay for human RAR-related Orphan Receptor Element (RORE) (AID 2282959); details: HepG2 Attagene cis-factorial RORE reporter, mRNA; actives raise or lower the signal
Summary of the method: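 HepG2 cells carrying transiently transfected cis-regulated reporter units; RORE-driven reporter mRNA quantified 24 h post-dosing by RT-PCR, 6-FAM primer extension, HpaI digestion and capillary electrophoresis. Bidirectional fit versus DMSO.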

[15] = ATG_Sox_CIS: Attagene CIS-FACTORIAL HepG2 Assay for human SRY-box transcription factor (SOX) (AID 2282960); details: HepG2 Attagene cis-factorial SOX reporter, mRNA; actives raise or lower the signal
Summary of the method: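 HepG2 cells transiently transfected with multiple cis-regulated reporter units, then dosed for 24 h. Reporter mRNA quantified by RT-PCR, fluorescent labelling, HpaI digestion and capillary electrophoresis; bidirectional fit versus DMSO.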

[16] = target: Transcription factor Sp1 (Homo sapiens) (UniProt P08047); test: ATG_Sp1_CIS: Attagene CIS-FACTORIAL HepG2 Assay for human Specificity Protein 1 (Sp1) (AID 2282961); details: HepG2 Sp1 cis-reporter transcription, actives raise or lower the signal
Summary of the method: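 HepG2 cells transiently transfected with multiplexed cis-regulated reporter constructs, chemical exposure 24 h. Reporter mRNA quantified by RT-PCR with capillary electrophoresis; bidirectional fit relative to DMSO.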

[17] = target: Signal transducer and activator of transcription 3 (Homo sapiens) (UniProt P40763); test: ATG_STAT3_CIS: Attagene CIS-FACTORIAL HepG2 Assay for human Signal Transducer and Activator of Transcription 3 (STAT3) (AID 2282963); details: HepG2, Attagene cis-factorial STAT3 reporter transcription; actives raise or lower the signal
Summary of the method: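 Endogenous STAT3-responsive cis-element activity was read in transiently transfected HepG2 cells after 24 h treatment. Reporter transcripts were quantified via RT-PCR and capillary electrophoresis, with DMSO as negative control and bidirectional curve fitting.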

[18] = ATG_TA_CIS: Attagene CIS-FACTORIAL HepG2 Assay for human TA Basal Promoter (AID 2282964); details: HepG2 Attagene CIS-factorial TA basal promoter reporter; actives raise or lower the signal
Summary of the method: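 Steps: transfect HepG2 with MRTUs; dose 24 h; isolate RNA, DNase-treat, reverse-transcribe; PCR and FAM-label reporter cDNA; digest with HpaI 2h at 37 C; run capillary electrophoresis. Activity fitted both directions against DMSO.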

[19] = ATG_TCF_b_cat_CIS: Attagene CIS-FACTORIAL HepG2 Assay for human T-Cell-Factor with beta-catenin (TCF/b-cat) (AID 2282965); details: HepG2 TCF/beta-catenin cis-reporter transcription, actives raise or lower the signal
Summary of the method: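 Measured: reporter mRNA in HepG2 transiently transfected with cis-promoter reporter units, 24 h after chemical addition. Fitting was bidirectional, DMSO as negative control.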

[20] = ATG_SREBP_CIS: Attagene CIS-FACTORIAL HepG2 Assay for human Sterol Regulatory Element Binding (SREBP) (AID 2282962); details: HepG2 Attagene cis-factorial SREBP reporter, mRNA; actives raise or lower the signal
Summary of the method: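 Transfected HepG2 (cis-regulated reporter library, endogenous TFs) → compound 24 h → total RNA → oligo(dT) RT → reporter-specific PCR → FAM primer extension, HpaI cut → CE fluorescence. Fit bidirectional vs DMSO.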

Measured: AC50

Sequence of Paired box protein Pax-6 (Homo sapiens) (P26367 whole entry, looked up): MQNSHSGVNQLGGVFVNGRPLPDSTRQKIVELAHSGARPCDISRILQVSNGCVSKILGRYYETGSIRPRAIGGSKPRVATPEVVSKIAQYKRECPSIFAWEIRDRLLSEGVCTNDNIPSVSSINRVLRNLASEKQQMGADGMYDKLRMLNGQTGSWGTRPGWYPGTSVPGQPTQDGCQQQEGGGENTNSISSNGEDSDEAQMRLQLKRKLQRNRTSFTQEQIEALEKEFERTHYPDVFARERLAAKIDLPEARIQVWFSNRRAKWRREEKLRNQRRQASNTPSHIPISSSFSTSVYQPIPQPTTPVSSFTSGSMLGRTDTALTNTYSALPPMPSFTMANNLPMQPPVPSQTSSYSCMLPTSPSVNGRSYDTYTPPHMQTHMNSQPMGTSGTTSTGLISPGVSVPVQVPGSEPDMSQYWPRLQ
Sequence of Hepatocyte nuclear factor 6 (Homo sapiens) (Q9UBC0 whole entry, looked up): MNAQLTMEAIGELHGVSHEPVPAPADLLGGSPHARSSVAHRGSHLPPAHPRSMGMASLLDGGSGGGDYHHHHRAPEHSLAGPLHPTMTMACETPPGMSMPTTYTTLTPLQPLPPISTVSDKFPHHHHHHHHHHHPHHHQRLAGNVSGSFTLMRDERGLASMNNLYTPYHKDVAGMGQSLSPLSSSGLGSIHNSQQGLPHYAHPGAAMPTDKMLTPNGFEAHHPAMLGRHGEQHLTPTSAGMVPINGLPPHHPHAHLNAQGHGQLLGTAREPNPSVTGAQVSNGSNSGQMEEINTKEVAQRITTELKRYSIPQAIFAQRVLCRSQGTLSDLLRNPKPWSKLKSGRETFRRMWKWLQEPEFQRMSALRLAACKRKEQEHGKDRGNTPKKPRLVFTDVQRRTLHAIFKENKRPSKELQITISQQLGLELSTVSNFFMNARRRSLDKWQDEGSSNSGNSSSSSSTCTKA
Sequence of Signal transducer and activator of transcription 3 (Homo sapiens) (P40763 whole entry, looked up): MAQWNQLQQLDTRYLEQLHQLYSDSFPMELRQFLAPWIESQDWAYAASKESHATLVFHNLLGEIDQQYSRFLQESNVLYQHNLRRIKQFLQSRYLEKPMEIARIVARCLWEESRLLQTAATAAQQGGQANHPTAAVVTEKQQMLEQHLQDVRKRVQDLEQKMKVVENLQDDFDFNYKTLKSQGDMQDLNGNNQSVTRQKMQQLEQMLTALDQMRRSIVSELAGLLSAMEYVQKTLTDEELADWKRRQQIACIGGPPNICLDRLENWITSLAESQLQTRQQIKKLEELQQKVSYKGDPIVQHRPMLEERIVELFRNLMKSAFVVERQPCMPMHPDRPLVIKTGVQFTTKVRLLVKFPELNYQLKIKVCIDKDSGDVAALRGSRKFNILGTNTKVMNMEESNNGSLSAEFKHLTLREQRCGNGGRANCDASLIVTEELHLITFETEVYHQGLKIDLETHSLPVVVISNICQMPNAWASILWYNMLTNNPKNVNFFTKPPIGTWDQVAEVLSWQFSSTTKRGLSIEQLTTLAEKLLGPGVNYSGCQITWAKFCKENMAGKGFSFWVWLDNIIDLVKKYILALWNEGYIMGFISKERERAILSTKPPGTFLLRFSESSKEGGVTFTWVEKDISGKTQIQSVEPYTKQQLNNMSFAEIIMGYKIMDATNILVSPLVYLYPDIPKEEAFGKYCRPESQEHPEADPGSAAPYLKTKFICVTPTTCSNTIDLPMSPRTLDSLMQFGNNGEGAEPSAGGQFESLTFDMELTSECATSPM
Sequence of Heat shock factor protein 1 (Homo sapiens) (Q00613 whole entry, looked up, the tested form may be a part): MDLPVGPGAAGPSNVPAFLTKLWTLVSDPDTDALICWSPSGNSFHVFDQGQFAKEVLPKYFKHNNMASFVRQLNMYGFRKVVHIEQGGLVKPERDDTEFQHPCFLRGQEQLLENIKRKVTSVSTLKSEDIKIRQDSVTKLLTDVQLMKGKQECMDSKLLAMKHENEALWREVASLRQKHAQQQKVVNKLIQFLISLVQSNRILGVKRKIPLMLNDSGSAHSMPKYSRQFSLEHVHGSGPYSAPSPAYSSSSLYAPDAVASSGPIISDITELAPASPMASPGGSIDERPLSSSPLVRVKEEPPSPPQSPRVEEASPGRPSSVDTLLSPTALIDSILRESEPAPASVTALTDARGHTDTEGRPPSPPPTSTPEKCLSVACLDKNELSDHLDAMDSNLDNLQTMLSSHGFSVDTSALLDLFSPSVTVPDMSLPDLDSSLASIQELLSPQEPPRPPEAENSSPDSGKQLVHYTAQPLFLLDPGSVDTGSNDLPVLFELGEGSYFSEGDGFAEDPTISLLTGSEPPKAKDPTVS
Sequence of Bile acid receptor (Homo sapiens) (Q96RI1 whole entry, looked up, the tested form may be a part): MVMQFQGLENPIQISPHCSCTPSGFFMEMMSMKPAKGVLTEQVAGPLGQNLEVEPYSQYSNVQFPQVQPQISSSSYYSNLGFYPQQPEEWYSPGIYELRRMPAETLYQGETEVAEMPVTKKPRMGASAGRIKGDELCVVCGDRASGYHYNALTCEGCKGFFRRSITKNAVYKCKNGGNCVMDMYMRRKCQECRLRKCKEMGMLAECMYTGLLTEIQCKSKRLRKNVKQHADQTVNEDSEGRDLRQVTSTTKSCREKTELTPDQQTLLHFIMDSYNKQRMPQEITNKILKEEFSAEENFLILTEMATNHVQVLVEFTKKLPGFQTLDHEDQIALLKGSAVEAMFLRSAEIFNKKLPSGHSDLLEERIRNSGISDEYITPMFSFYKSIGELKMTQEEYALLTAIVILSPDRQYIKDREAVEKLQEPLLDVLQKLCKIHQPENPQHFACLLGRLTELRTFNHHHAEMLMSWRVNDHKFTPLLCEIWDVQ
Sequence of Transcription factor Sp1 (Homo sapiens) (P08047 whole entry, looked up): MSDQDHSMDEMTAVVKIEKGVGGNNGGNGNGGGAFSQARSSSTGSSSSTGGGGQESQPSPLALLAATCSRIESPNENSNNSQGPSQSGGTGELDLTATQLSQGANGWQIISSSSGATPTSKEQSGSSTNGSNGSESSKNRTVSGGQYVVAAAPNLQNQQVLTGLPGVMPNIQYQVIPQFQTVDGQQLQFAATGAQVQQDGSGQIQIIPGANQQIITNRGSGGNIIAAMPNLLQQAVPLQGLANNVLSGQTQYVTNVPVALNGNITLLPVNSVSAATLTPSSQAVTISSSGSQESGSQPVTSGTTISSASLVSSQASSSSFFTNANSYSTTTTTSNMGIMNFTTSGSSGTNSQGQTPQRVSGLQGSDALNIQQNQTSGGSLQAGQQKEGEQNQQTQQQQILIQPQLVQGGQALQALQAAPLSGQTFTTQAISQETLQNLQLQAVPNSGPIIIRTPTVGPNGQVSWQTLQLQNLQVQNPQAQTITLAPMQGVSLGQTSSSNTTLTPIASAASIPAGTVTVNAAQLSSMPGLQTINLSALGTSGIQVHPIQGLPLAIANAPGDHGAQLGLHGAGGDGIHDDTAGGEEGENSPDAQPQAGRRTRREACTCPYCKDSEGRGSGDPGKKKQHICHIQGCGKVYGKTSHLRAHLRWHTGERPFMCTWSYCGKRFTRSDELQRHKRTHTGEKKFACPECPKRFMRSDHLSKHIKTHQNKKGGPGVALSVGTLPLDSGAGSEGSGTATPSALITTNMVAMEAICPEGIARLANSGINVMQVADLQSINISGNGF
Sequence of Hypoxia-inducible factor 1-alpha (Homo sapiens) (Q16665 whole entry, looked up): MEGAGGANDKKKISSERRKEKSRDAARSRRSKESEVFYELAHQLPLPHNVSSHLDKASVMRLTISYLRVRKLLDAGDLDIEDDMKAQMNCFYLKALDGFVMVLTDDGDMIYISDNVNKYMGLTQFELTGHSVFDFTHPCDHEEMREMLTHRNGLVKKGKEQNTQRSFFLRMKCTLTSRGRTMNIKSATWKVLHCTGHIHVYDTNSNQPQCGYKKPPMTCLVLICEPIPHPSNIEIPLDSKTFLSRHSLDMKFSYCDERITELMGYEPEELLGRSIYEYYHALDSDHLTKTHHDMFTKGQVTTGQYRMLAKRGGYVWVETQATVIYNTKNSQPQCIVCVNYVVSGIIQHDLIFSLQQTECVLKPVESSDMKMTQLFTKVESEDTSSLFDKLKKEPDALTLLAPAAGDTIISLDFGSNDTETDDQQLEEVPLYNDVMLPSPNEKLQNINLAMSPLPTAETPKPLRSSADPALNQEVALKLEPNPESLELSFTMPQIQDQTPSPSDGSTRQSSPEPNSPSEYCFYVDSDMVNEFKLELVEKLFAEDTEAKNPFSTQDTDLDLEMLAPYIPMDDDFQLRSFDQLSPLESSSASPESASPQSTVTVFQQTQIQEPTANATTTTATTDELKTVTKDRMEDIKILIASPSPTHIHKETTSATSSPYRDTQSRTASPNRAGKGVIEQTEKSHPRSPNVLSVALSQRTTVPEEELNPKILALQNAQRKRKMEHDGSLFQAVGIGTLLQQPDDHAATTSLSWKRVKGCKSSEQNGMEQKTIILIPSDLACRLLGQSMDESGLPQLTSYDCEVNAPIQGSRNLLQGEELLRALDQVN

CCCCc1ccc(O)cc1
active: [6] 164 µM | [8] 139 µM
not listed: [20]
inactive: all other assays above

Cc1ccc(C(=O)Cl)cc1
inactive: all assays above

CCN(CC)C1CCCCC1
not listed: [19]
inactive: all other assays above

O=S(=O)(F)C(F)(F)C(F)(F)C(F)(F)C(F)(F)C(F)(F)C(F)(F)C(F)(F)C(F)(F)F
not listed: [18] | [20]
inactive: all other assays above

CC(C)(C)OOC(C)(C)C
not listed: [20]
inactive: all other assays above

CCOP(=S)(NC(C)C)Oc1ccccc1C(=O)OC(C)C (centres undefined)
active: [1] 26.5 µM | [3] 41.7 µM | [9] 59.9 µM | [12] 0.699 µM | [14] 46.6 µM
not listed: [19]
inactive: all other assays above

O=c1[nH]c2ccccc2c(=O)o1
inactive: all assays above
